Assay results reported in PubChem BioAssay AID1347426 (Functional Genomics Laboratory (NCATS/FGL), 2020).
In all, about 31,000 sequences went through this assay and about 1,400 (4.5%) were called active. The full list was thinned out, with actives kept by preference. A number with no mark means an inactive call.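 How the source made its calls: active means median seed-adjusted z-score above 1 or below -1; inactive means the rest.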

Experiment: Novel Modifiers of Survival Motor Neuron (SMN) Protein: Gene Identification via Genome-wide siRNA Screen;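 further: luminescence tracks full-length SMN protein made from the SMN2 reporter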
Details: HEK293T SMN2-luciferase reporter, siRNA knockdown, 72 h; actives lie on both sides
Method in brief: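 siRNA screen, 10418 genes ×3 siRNAs; 1 pmol/well, lipid reverse transfection into HEK293T SMN2-luc reporter line. 72 h, 37 °C, 5% CO2; ONE-Glo readout. Data: neg-ctrl normalized, log10, MAD; hit = MAD >1.0 or < -1.0.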

Row | Sequence | median seed-adjusted z-score
1 | GGAUGAAGAACGAAUGGUATT against ENDOD1 | -0.138
2 | CACCUGUUCUAUCACAGUATT against NOP2 | 1.15 (active)
3 | AGACCGACGUGAAAGAGGATT against HAND2 | 0.0864
4 | AGAAGAUCCGAAAGAAAUATT against GABARAP | 0.418
5 | GCACUGUCACUAAGCAGAATT against CHEK2 | 0.585
6 | CGGCCGCUCUAUAAGCUGATT against LLGL1 | -1.13 (active)
7 | CAAAGUACCGAGUCGAAUATT against SENP7 | 0.547
8 | GCAUCACCAUUGCUUGGAATT against STAT5B | 0
9 | GGUCCGAUGUUACGUCUAATT against TIGD4 | -0.553
10 | GGAUCUUGAAUUCAACUAUTT against TLR8 | 0
11 | CCCAGAAGAUGACCACUCATT against PDXDC1 | 0.665
12 | GGAAGGCUCCAAACGGAAATT against PBRM1 | -0.118
13 | CUAUCAGGGAAAUUACGUATT against ZNF713 | -0.0652
14 | CCGUCACUGAAGUCAAUAATT against CACNA1F | 0.22
15 | GAAUGGAGGUCAACUAUAUTT against UBE2E2 | -1.77 (active)
16 | GGACAAAACUCCUCUCUAUTT against MED27 | -1.62 (active)
17 | AGGGAGGUGUUUAACGGCATT against HMOX1 | 0.45
18 | GCAAGAUAACAAUUGAUAUTT against ANKRD30A | 0.259
19 | CGCUGAUUUUCGAGUGUAATT against EHMT2 | 0.295
20 | GGAGAGAGGUCCAGUCUGATT against BIRC7 | -1.44 (active)
21 | GCCUUAGUGUGCCUCCCAATT against APLN | 0.0181
22 | GGUCAUGGAUGUGCACGAUTT against KRT14 | -0.127

Row | Sequence | median seed-adjusted z-score
23 | AGGGCUUCUUGAAUCUCUATT against GSTO2 | 0.142
24 | CAAGCUCCAUUUUGAAUCATT against SRR | -0.256
25 | GAAUUGGCCGUUGGGCUUATT against COX8A | -0.0749
26 | GCUGACCGCUGGGUGAUAATT against TMPRSS6 | 1.29 (active)
27 | GUUAAUCACAUACACCAAATT against GPR22 | 0.705
28 | CCAAGUAUCUGGUGGUGAATT against NDUFV1 | -0.653
29 | GAACAACCCUAACCCAAGATT against ITGAM | -1.56 (active)
30 | CGGCAAUCCUUACGGCUAATT against DSG4 | -0.0211
31 | CCGGCAAGAUUAUCGAGUATT against HCFC1 | 1.47 (active)
32 | AGGUCAUUGCUGAGAAGUATT against FMNL1 | -0.3
33 | CAACAACACCUGUUGCUUUTT against RGS17 | -0.627
34 | UGAAGAUGAGGGACCCUAATT against LOXL4 | -0.591
35 | CGUCGCGCCCUGUACAUAATT against GPR35 | -1.46 (active)
36 | GAAGUCACGUCACUACUUATT against ZNF644 | 0.389
37 | GAAAAUGACGGUUAUAAGATT against PMM2 | 0.448
38 | CCCUCUUUGGUCUAACUCATT against HOXA3 | 0.315
39 | GCGUAAUUUGGACCUCUUUTT against ZDHHC21 | 0.216
40 | GCAGAAUACCUGUUUCAAATT against TERF1 | 0.0114
41 | GGAACAAGAGUGGACGGAATT against PIAS3 | -0.216
42 | CAGCCGCUCUCGUCAAUGUTT against GGTLC2 | -0.288
43 | GCAUCGACAUGGUUUCCGATT against GABRB3 | 0.0757
44 | GAAUGAGGUUGACUUCUAUTT against CASQ2 | 0.4

Row | Sequence | median seed-adjusted z-score
45 | CCUUGCCUCUAUGAGAUCATT against CHCHD2 | 0.0884
46 | CAUAGUCCUUGGACAUGUATT against TDRD9 | 0.0754
47 | GGGAACUUCUUGGAACUUUTT against KLK12 | 0.243
48 | CUGUUGAAAUGUAAAACGATT against VNN1 | 0.549
49 | UCACUGUGCUACAUCAUCATT against MYL7 | -1.21 (active)
50 | GCAUACCUCAGUUCCAAGATT against CDY2A | 0.75
51 | GGAACACCUUUAGUCAUGATT against ZNF790 | 0.245
52 | GCAUGUCUCUAAUAUUCCUTT against RBM9 | 0.895
53 | GCGAUGAGGUGGACUUGUATT against ST3GAL1 | 0.255
54 | CCCUAGAUAUGGACGAUGATT against UTP3 | -1.08 (active)
55 | GCCUCAGUGUUAUUCGAUATT against MAP1B | 0.139
56 | GAUACAUGAAGGUAUACAATT against POLR3G | -0.485
57 | GGCACUAAGUUUGACCGGATT against AQR | -1.56 (active)
58 | GCAGCAAGAAGGUAGCACATT against ZNF598 | -0.303
59 | GCAGAGAUCAGCAACGUGATT against KRT77 | -0.0863
60 | GGACAACAGUCGGUCGAAUTT against ANP32C | -0.421
61 | CAGGAAGUCUGACCAAUAATT against LPL | 0.389
62 | GAGUGGACUGGGCAAAUCATT against 3-Sep | 0.0683
63 | GCACGUAAGCUGAACACUATT against PRC1 | -0.0195
64 | CAUCCACACUUCUCCAGAATT against HK1 | -0.129
65 | GCACUGGACCAAUACAAGUTT against GPR84 | 0.285
66 | AGUCCAAGGUGAUUACGCUTT against CPSF1 | 3.29 (active)

Row | Sequence | median seed-adjusted z-score
67 | GCAAGGAGCUAGAGCCUUUTT against MOBKL2B | -0.613
68 | GAGUAUCCAUCGGUAUCUATT against ZBTB11 | -0.105
69 | GCUUUAUGUGGGCUCAUUATT against RBM39 | -1.82 (active)
70 | GACCCGCUUUCUACCGUUATT against ENTPD4 | 0.324
71 | AGUACAUCGCGGAUCUGUATT against RCN3 | -2.44 (active)
72 | GCAAGACAACCAUUCUGUATT against ARF4 | 0.346
73 | GAGUGUAUGUGAUCAUCGATT against PRKCE | 0.568
74 | GGAGAUACCAGGAACCCAATT against SLC7A13 | 0.121
75 | GCAAUAAGAGAGAUCAGUATT against PDSS1 | -0.287
76 | CCAAUACACUAGCAGUUAATT against TCP1 | -1.02 (active)
77 | ACUUAAUGCCUGCCUAUUATT against CYP21A2 | -0.26
78 | AGAGCAAAACAGUCCGAUATT against PCDH8 | -1.03 (active)
79 | CCAUAUAAGUUUACGUUUATT against TM9SF2 | 1.09 (active)
80 | AGAUGUUCUGAGGCUGAUATT against OASL | 1.02 (active)
81 | GCAGCUUCAUAACCGAAGATT against PARP1 | -0.0913
82 | CAUGUUAAUUGUUAAGGAUTT against WFDC8 | 0.0427
83 | GGCUCAACAUGGACCGGAUTT against BCAT2 | 0.0438
84 | GCCUAUAGGAUUGAACCAATT against DDHD2 | 0.447
85 | GCAUAACUUGAAUAGUACATT against AKAP11 | -0.0405
86 | GAGAGAUAUUGAUCGACUUTT against ARG2 | -0.796
87 | CAUUCGCUCUGGUACUUAUTT against CRYZ | -0.809
88 | GGACCAAGAGGAUUGAGUATT against CLSTN2 | 0

Row | Sequence | median seed-adjusted z-score
89 | AGGUGAAUAUUGACCACUUTT against RGS5 | 0
90 | GUUUCGAGAUUGUUGCUAUTT against CCNL1 | -1.26 (active)
91 | AGAAGUCUGUUGCUAUGCATT against GNB5 | -0.535
92 | CUUUAACUGGGAUCACUGUTT against FOLR3 | 0
93 | GGCCUACGUUUGAAAGACATT against ZNF792 | 0
94 | GCAUCGUGAUCGUUCCAAUTT against CHD1L | 0.63
95 | GGAAUUCGAGGAUUAUGCATT against HIAT1 | -0.0612
96 | ACAGCGACCUUGCAAAGAATT against ZNF496 | -0.971
97 | CAACAGCGAUUGGAAUGGATT against UGDH | 0.674
98 | GACUAUUCCUGAUCCUUAUTT against AGBL2 | -0.796
99 | CCACAGAUGUGCAUAAACATT against NFKB2 | -0.132
100 | CGCAUUCUCCAGUCGCACATT against KRT81 | -0.0955
101 | CCACUACGGUGUUCAUGCATT against PPARD | 0.0283
102 | GAAGGAGUUUGCACAGAAATT against DHDH | 0.522
103 | CAGUUGAUAUUCAUAAAGATT against ABI2 | -0.0392
104 | CACUGGAUUUGAGAGGUUATT against ABHD7 | -0.301
105 | UCUUCGAGCAAGAAACUAATT against CD9 | -1.02 (active)
106 | CCAUCUACCAGCUAAUCAATT against PIK3C2G | 0.0251
107 | CCUUGGAGGAGAUCGCUGATT against TEKT2 | -0.349
108 | GAAUCUGUCUUAGAUCUCATT against PRDM2 | 1.12 (active)
109 | GUCUUUAAUGCGCACUAUATT against FEZF1 | 0.155
